# Screening results deposited in PubChem BioAssay by several laboratories.
# Sampled rows, rich in hits. Any-hit rate of the full collection: about 4%.
# Mdm2 MdmX PPI: human Mdm2/MdmX binding inhibition; O15151+Q00987; 330,000 compounds, 3% hits; inhibition, % at 8 µM; SaOS-2 split-luciferase Mdm2/MdmX complementation, luminescence;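 active means inhibition of at least 50% at 8 µM in the primary screen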
# Target sequence (O15151 whole entry, looked up): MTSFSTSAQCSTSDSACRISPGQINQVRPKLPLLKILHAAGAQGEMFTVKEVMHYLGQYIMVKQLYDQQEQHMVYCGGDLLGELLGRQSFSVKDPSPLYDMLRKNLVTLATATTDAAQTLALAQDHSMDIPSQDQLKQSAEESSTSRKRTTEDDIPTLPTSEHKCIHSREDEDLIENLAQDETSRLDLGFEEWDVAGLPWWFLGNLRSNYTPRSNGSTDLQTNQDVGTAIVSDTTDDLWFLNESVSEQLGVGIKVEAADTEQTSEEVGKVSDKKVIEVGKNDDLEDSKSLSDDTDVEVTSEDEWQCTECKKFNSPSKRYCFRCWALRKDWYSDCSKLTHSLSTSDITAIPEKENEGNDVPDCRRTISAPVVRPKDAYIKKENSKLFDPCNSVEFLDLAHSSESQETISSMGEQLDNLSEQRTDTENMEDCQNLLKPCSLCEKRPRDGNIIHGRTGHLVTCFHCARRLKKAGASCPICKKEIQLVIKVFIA
# Target sequence (Q00987 whole entry, looked up): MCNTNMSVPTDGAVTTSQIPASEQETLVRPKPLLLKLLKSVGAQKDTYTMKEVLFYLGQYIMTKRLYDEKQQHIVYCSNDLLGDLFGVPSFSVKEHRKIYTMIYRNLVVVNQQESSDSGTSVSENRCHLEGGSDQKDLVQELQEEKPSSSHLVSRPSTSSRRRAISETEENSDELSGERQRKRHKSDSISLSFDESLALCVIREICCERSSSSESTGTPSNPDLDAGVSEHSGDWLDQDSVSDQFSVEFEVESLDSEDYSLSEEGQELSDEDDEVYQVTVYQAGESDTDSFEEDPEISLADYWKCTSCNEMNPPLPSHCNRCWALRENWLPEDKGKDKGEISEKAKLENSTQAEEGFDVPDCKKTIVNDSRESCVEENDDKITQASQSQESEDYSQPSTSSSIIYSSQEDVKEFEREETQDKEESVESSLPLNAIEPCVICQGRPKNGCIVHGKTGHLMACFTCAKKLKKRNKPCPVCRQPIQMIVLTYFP
# Beta apoptosis: beta cell apoptosis inhibition; INS-1E cytokine-induced death, ATP luminescence, 48 h; percent of positive-control rescue, neutral wells zero; protection from apoptosis, % (test concentration not listed); 300,000 compounds, 0.8% hits;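 active means Every replicate reaches about 75%, or at least half do and their mean reaches it too, limit read from the data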;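 further: 0% = cytokine-treated negative control wells and 100% = positive control rescue; higher means more ATP so stronger rescue from cytokine killing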
# 697 NFkB inh: inhibitors of the PMA/ionomycin-induced NF-kB reporter in 697 B cells | 330,000 compounds, 0.33% hits | 697 B-cell NF-kB luciferase reporter, 16 h | inhibition, % at 4 µM; in the data active means inhibition above about 35%
# Gli-Sufu antag: Gli-Sufu pathway antagonism | Sufu-KO-LIGHT fibroblasts, Gli luciferase reporter luminescence | inhibition, % at 5 µM | 340,000 compounds, 0.74% hits;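 active means inhibition above about 55%, limit read from the data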;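 further: 0% = DMSO-treated cells and 100% = wells with medium but no cells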
# Jurkat NFkB inh: inhibitors of the PMA/ionomycin-induced NF-kB reporter in Jurkat cells; PMA/ionomycin-induced NF-kB luciferase reporter, luminescence; inhibition, % at 4 µM; 330,000 compounds, 0.53% hits; AID 435003; in the data active means inhibition above about 50%
# Mdm2-MdmX conf: human Mdm2/MdmX binding inhibition, confirmed. shares compounds with Mdm2 MdmX PPI. luminescent assay. inhibition, % at 8 µM. 10,000 compounds, 55% hits. AID 489028; in the data active means inhibition above about 40%
# Full FLuc ctr: full-length luciferase inhibition in Mdm2/MdmX counter-screen; shares compounds with Mdm2 MdmX PPI; SaOS-2 full-length luciferase counterscreen, luminescence; inhibition, % at 8 µM; 6,200 compounds, 77% hits; AID 504607;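 active means mean inhibition at 8 µM reaching about 37%, which flags the compound as non-specific, limit read from the data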;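 further: p53-null SaOS-2 cells with luciferase driven by a doxycycline-inducible promoter; compound on cells about two nights before reading with doxycycline added after day one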
# * marks the source's active call; other numbers are inactive results; x = no result given.
SMILES,Mdm2 MdmX PPI,Beta apoptosis,697 NFkB inh,Gli-Sufu antag,Jurkat NFkB inh,Mdm2-MdmX conf,others
COc1cc(OC)c2cc(C(=O)N/N=C/c3cccc(OC)c3O)[nH]c2c1,69*,97*,-20,14,-7,62*,Full FLuc ctr=34
CCN(C(=O)COC(=O)c1c(NC(C)=O)sc(C)c1C)c1c(N)n(Cc2ccccc2)c(=O)[nH]c1=O,x,x,x,6,x,x,
O=C(NCCC1CCCCN1S(=O)(=O)c1cccs1)C(=O)NCc1ccccc1 (centres undefined),21,3,8,-16,13,x,
Cc1ccc(C)c(S(=O)(=O)NCC(=O)Nc2ccc3c(c2)OCO3)c1,16,-2,14,-5,4,x,
Cc1ccc(N=Nc2c(N)nn3c(N)c(C#N)c(C)nc23)cc1,61*,0,20,3,25,59*,Full FLuc ctr=48*
OC(COc1ccc(CNCCc2ccc(C(F)(F)F)cc2)cc1)CN1CCCCC1 (centres undefined),100*,6,-4,31,5,99*,Full FLuc ctr=53*
COc1ccc(-c2c(-c3cc(OC)cc(OC)c3)n(C)c3ccc(-c4cnc(N)nc4)cc23)cc1,4,15,9,1,2,x,
O=C(c1cc(-c2ccccc2Cl)nc2ccc(Br)cc12)N1CCN(c2ccccn2)CC1,74*,106*,-24,14,10,9,
COc1cc(C(C)=O)ccc1O,-18,-7,-12,-2,4,x,
CN1CCN(C(c2ccccn2)c2cc(Cl)c3cccnc3c2O)CC1 (centres undefined),49,15,-11,-7,0,x,
CCCCn1c(NC(=O)CC)c(C#N)c2nc3ccccc3nc21,-9,-5,-6,6,-2,x,
CCN(CC)CCCNC(=O)CNC(=O)c1nn(-c2ccc(OC)c(OC)c2)c(=O)c2ccccc12,-4,-9,0,x,-25,x,
COc1ccc(NC(=O)Cc2c(SC)c3ccccc3n2Cc2ccccc2)cc1,69*,23,-27,16,-1,40,Full FLuc ctr=90*
CC1CCCCC1NC(=O)CN1CCC(NC(=O)c2cccc(F)c2)CC1 (centres undefined),0,1,11,-13,-1,x,
N/C(=N\OC(=O)c1cccc(C(F)(F)F)c1)c1cnccn1,13,-3,-66,-69,-44,x,
COc1cccc(/C=N/NC(=O)c2[nH]c(C)c(C(=O)N/N=C/c3cccc(OC)c3)c2C)c1,25,-4,-25,9,5,x,
COc1ccc(S(=O)(=O)NCC(=O)Nc2cccc(C)c2C)cc1OC,20,-4,-5,-3,5,x,
COc1cc(C(=O)Nc2ccc(Oc3ncnc4sc(-c5ccccc5)cc34)cc2)cc(OC)c1OC,53*,4,17,14,15,28,
O=C(N/N=C/c1cc(Br)cc(Br)c1O)c1cccc(N2CCCC2=O)c1,58*,2,18,22,-7,50*,Full FLuc ctr=26
COc1ccc(-c2cc(C(F)(F)F)n3ncc(C(=O)N4CCc5ccccc5C4)c3n2)cc1,54*,9,13,6,-7,22,
O=C(CCn1ccnc1)Nc1nc2ccccc2[nH]1,2,-1,15,0,0,x,
COc1ccc2c(c1)O[C@H](c1ccc3c(c1)OCO3)[C@@H](O)C2=O,50*,25,-57,-30,-46,-10,
C=CCN(CC=C)C(=O)CN1C(=O)NC(c2ccccc2)(c2ccccc2)C1=O,28,x,5,-7,-2,x,
C[C@@H](NC(=O)Cn1ccc(NC(=O)OCc2ccccc2)nc1=O)c1cccc2ccccc12,20,5,-5,-8,-17,x,
O=C(Nc1ncc(Cc2cc(Cl)ccc2Cl)s1)c1ccc([N+](=O)[O-])cc1,59*,27,-28,10,4,33,
SMILES,Mdm2 MdmX PPI,Beta apoptosis,697 NFkB inh,Gli-Sufu antag,Jurkat NFkB inh,Mdm2-MdmX conf,others
Cc1ccc2[nH]c(=O)c(CN(Cc3ccco3)S(=O)(=O)c3c(C)ccc4nsnc34)cc2c1,55*,0,1,-8,11,6,
Cc1cccc(-c2nnn3c2nc(NCCc2ccc(S(N)(=O)=O)cc2)c2ccccc23)c1,67*,4,-29,-47,20,50*,Full FLuc ctr=74*
O=C(CN1C(=O)S/C(=C\C=C\c2ccccc2)C1=O)Nc1cccc(O)c1,99*,23,-76,-37,-12,-3,
Cc1ccc(-n2nc3c(N4CCC(C(=O)NCc5ccccc5C)CC4)nnc(C)c3c2C)cc1,96*,32,14,53,32,32,
CC(Nc1nc(-c2ccc(F)cc2)cs1)c1nc2cc(Cl)c(N3CCCCC3)cc2n1CCCO (centres undefined),75*,16,-1,45,6,18,
Fc1ccccc1Oc1nc(-c2ccncc2)nc2ccccc12,34,-5,-32,1,-4,x,
CC1=NNC(=O)/C1=C\c1cn(-c2ccccc2)nc1-c1cccs1,83*,99*,-20,-9,35,56*,Full FLuc ctr=26
COC(=O)c1ccccc1NC(=O)c1nc(S(=O)(=O)Cc2ccccc2)ncc1Cl,98*,99*,-238,0,12,91*,Full FLuc ctr=67*
Cc1cccc(N/N=C(\C(N)=O)C2=NC(C)(C)Cc3ccccc32)c1,58*,-7,-90,25,-21,35,
COc1ccc(OC)c(/C=C/C(=O)c2ccc3c(c2)OCCO3)c1,76*,-15,-3,3,0,16,
COc1ccc(C(C)(C)C)cc1NC(=O)c1[nH]c(C)c(C(C)=O)c1C,54*,9,5,31,-11,12,
CCCN(C(=O)c1ccc(S(=O)(=O)N2CCCC2)cc1)C1CCS(=O)(=O)C1 (centres undefined),29,-4,13,6,10,x,
NS(=O)(=O)c1ccc(CCNC(=O)c2ccc(C#CC3(O)CCCCC3)cc2)cc1,70*,5,16,-8,19,68*,Full FLuc ctr=72*
CCc1nnc(NC(=O)Nc2ccc(Cl)cc2)s1,-56,14,-44,-38,-24,x,
COc1ccc(OC)c(NC(=O)COC(=O)CCS(=O)(=O)c2ccc(Cl)cc2)c1,24,-12,16,-8,-7,x,
Cc1cc(=O)n(Cc2ccccc2)c(O)c1C#N,-12,-1,-36,16,-8,x,
COc1ccccc1CNC(=O)C1CC(=O)N(c2ccc(C)c(C)c2)C1 (centres undefined),3,4,6,1,-5,x,
O=C(NCCN1C(=O)S/C(=C\c2ccc(Cl)c([N+](=O)[O-])c2)C1=O)C1=COCCO1,96*,-2,-7,0,4,58*,Full FLuc ctr=57*
CCc1ccc(NC(=O)C(CC)Sc2nc3cc4c(cc3c(=O)n2Cc2ccco2)OCO4)cc1 (centres undefined),81*,67,18,-17,14,9,
